Laboratory results reported in PubChem BioAssay (NCATS).
Where “and” joins values, the source holds several entries; their conditions need not be identical. Equal values may be shown once. Results filed as inconclusive are left out. A number with no mark means an inactive call. Calls of active or inactive are those of the source. Calls follow the shape of the dose curve; as a rule, active = well fitted inhibition curve with a large enough effect; inconclusive = small, poorly fitted or top-dose-only effect; inactive = flat fitted curve, though single readings scatter. Non-standard residues stand in square brackets, D forms with d. Residues, ends and D or L forms follow the SMILES beside them. Orn = NCCC[C@H](N)C(=O)O

System: KB-3-1
Assay: Cytotoxic Profiling of Annotated Libraries Using Quantitative High-Throughput Screening (AID 1296008); also: nearly all actives have a fitted effect of over 60% in size
Conditions: Five cell lines viability, CellTiter-Glo ATP luminescence, 48-72 h; max response: hits give low values
In short: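 Compounds were pin-transferred onto cells and incubated 48 or 72 hr at 37 degree Celsius, 95% humidity. CellTiter-Glo was added, plates sat 10 min at room temperature, then ATP-coupled luminescence was imaged as the viability read-out.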
% is scaled to controls: 0 for no effect and ±100 for the full control effect; potency is read from the fitted curve at half-maximal effect.

SMILES | max response | Potency
CC[C@@H](C(=O)[C@@H](C)[C@@H](O)[C@H](C)CCc1ccc(C)c(O)c1C(=O)O)[C@H]1O[C@](CC)([C@H]2CC[C@](O)(CC)[C@H](C)O2)C[C@@H]1C | 10.1% | 
CCCC(=O)Nc1ncnc2c1ncn2[C@@H]1O[C@@H]2COP(=O)(O)O[C@H]2[C@H]1OC(=O)CCC | -5.3% | 
O=C(O)c1cc(=O)c2c3nc4ccccc4oc-3cc(=O)c2[nH]1 | -4.67% | 
CC(C)C[C@@H]1NC(=O)[C@H](CCCN)NC(=O)[C@H](C(C)C)NC(=O)[C@@H]2CCCN2C(=O)[C@@H](Cc2ccccc2)NC(=O)[C@H](CC(C)C)NC(=O)[C@H](CCCN)NC(=O)[C@H](C(C)C)NC(=O)[C@@H]2CCCN2C(=O)[C@@H](Cc2ccccc2)NC1=O (cyclo(V[Orn]L[dF]PV[Orn]L[dF]P)) |  | 0.82 µM (active)
N[C@H](C(=O)O)[C@@H]1CC(Cl)=NO1 |  | 20.6 µM (active)
CCOC(=O)O[C@]1(C(=O)COC(=O)CC)CC[C@H]2[C@@H]3CCC4=CC(=O)C=C[C@]4(C)[C@H]3[C@@H](O)C[C@@]21C | 0.126% | 
OCCO[C@@H]1[C@@H](O)[C@H](O)[C@@H](CO)O[C@@H]1O | 22% | 
CCCC(=O)O[C@]1(C(=O)COC(C)=O)CC[C@H]2[C@@H]3C[C@H](F)C4=CC(=O)C=C[C@]4(C)[C@@]3(F)[C@@H](O)C[C@@]21C | 20.2% | 
CC(=O)OCC(=O)[C@@]12OC3(CCCC3)O[C@@H]1C[C@H]1[C@@H]3CCC4=CC(=O)C=C[C@]4(C)[C@@]3(F)[C@@H](O)C[C@@]12C | -4.92% | 
CC1(C)S[C@@H]2[C@H](NC(=O)Cc3ccccc3)C(=O)N2[C@H]1C(=O)O | -8.27% | 
CN(C)CC/C=C1/c2ccccc2CSc2ccccc21 | -13.6% | 
CCCCC(CC)COC(=O)CC(C(=O)OCC(CC)CCCC)S(=O)(=O)O (configuration not stated) | -3.48% and -14.8% | 
